Source: PubChem BioAssay AID1159580 (chemical genetic matrix, 2015)
The whole screen tested about 5,500 compounds, of which about 2,000 (36%) were called active. Another 18% or so got no clear call; they are omitted. No stated cut-off is given here; in the data, active means normalized growth mostly below about 0.91 (no sharp cut-off); inconclusive means no clear call, values can overlap the other calls; inactive means mostly above about 0.92. Some of the results follow.

Assay: chemical genetic growth profiling, strain panel (AID 1159580);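 further: tested at 20 µM; growth read once vehicle control cultures reached saturation at 30 °C; 1 = growth at the plate median or of vehicle wells; lower values mean less growth of the strain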
Settings: S. cerevisiae deletion strains, growth OD

Measured: normalized growth

CCN1C[C@]2(OC(=O)c3ccccc3NC(C)=O)CCC(OC)[C@]34C1[C@H](CC23)[C@@]1(O)CC(OC)[C@H]2CC4C1(O)[C@H]2OC (stereo not given in full)
inactive: locus YAL021C, strain ccr4, hits give low values 0.966 | locus YAL026C, strain drs2, hits give low values 0.981 | locus YAL030W, strain snc1, hits give low values 0.977 | locus YBL061C, strain skt5, hits give low values 0.971 | locus YBR009C, strain hhf1, hits give low values 0.985 | locus YBR023C, strain chs3, hits give low values 0.977 | locus YBR171W, strain sec66, hits give low values 0.96 | locus YBR231C, strain swc5, hits give low values 0.972 | locus YBR279W, strain paf1, hits give low values 0.979 | locus YCL011C, strain gbp2, hits give low values 0.947 | locus YCL016C, strain dcc1, hits give low values 0.971 | locus YCL061C, strain MRC1, hits give low values 1 | locus YCL069W, strain vba3, hits give low values 0.955 | locus YCR088W, strain abp1, hits give low values 0.946 | locus YDL005C, strain med2, hits give low values 0.948 | locus YDL040C, strain nat1, hits give low values 0.969 | locus YDR001C, strain nth1, hits give low values 0.977 | locus YDR069C, strain doa4, hits give low values 0.953 | locus YDR137W, strain rgp1, hits give low values 1.02 | locus YDR159W, strain sac3, hits give low values 0.979 | locus YDR195W, strain ref2 0.963 | locus YDR297W, strain sur2, hits give low values 0.967 | locus YDR334W, strain swr1, hits give low values 0.974 | locus YDR335W, strain msn5, hits give low values 0.958 | locus YDR392W, strain spt3, hits give low values 0.921 | locus YEL003W, strain gim4, hits give low values 0.98 | locus YEL037C, strain rad23, hits give low values 0.958 | locus YEL061C, strain CIN8 (second series), hits give low values 0.963 | locus YER015W, strain faa2, hits give low values 0.974 | locus YER016W, strain bim1, hits give low values 0.979 | locus YER111C, strain swi4, hits give low values 0.986 | locus YER155C, strain BEM2 (second series), hits give low values 0.974 | locus YFR010W, strain ubp6, hits give low values 0.975 | locus YGL167C, strain pmr1, hits give low values 0.974 | locus YGL173C, strain kem1, hits give low values 0.972 | locus YGL227W, strain vid30, hits give low values 0.956 | locus YGL240W, strain doc1, hits give low values 0.973 | locus YGL253W, strain hxk2, hits give low values 0.963 | locus YHR013C, strain ard1, hits give low values 0.969 | locus YHR027C, strain rpn1, hits give low values 0.992 | locus YHR030C, strain SLT2, hits give low values 0.976 | locus YHR079C, strain IRE1, hits give low values 0.98 | locus YHR142W, strain chs7, hits give low values 0.95 | locus YJL092W, strain hpr5, hits give low values 0.953 | locus YJL095W, strain BCK1 (second series), hits give low values 0.974 | locus YJL095W, strain BCK1, hits give low values 0.97 | locus YJL115W, strain asf1, hits give low values 0.973 | locus YJL129C, strain trk1, hits give low values 0.961 | locus YJL154C, strain vps35, hits give low values 0.952 | locus YJL164C, strain tpk1, hits give low values 0.983 | locus YJL166W, strain qcr8, hits give low values 0.979 | locus YJL187C, strain SWE1, hits give low values 0.987 | locus YJR066W, strain TOR1, hits give low values 0.975 | locus YKL160W, strain elf1, hits give low values 0.979 | locus YKR026C, strain gcn3, hits give low values 0.975 | locus YKR091W, strain srl3, hits give low values 0.979 | locus YLL001W, strain dnm1, hits give low values 0.993 | locus YLL026W, hits give low values 0.984 | locus YLL041C, strain sdh2, hits give low values 0.978 | locus YLR027C, strain aat2, hits give low values 0.967 | locus YLR113W, strain HOG1, hits give low values 0.969 | locus YLR221C, strain rsa3, hits give low values 0.976 | locus YLR258W, strain gsy2, hits give low values 0.974 | locus YLR262C, strain YPT6 (second series), hits give low values 1.04 | locus YLR320W, strain mms22, hits give low values 0.983 | locus YLR342W, strain FKS1, hits give low values 0.961 | locus YLR357W, strain rsc2, hits give low values 0.945 | locus YLR370C, strain arc18, hits give low values 0.973 | locus YLR384C, strain iki3, hits give low values 0.959 | locus YML120C, strain ndi1, hits give low values 0.974 | locus YMR058W, strain fet3, hits give low values 0.989 | locus YMR125W, strain sto1, hits give low values 0.953 | locus YMR129W, hits give low values 0.98 | locus YMR205C, strain PFK2, hits give low values 0.993 | locus YMR231W, strain pep5, hits give low values 0.953 | locus YNL071W, strain lat1, hits give low values 0.956 | locus YNL183C, strain NPR1, hits give low values 0.905 | locus YNL209W, strain ssb2, hits give low values 0.974 | locus YNL248C, strain rpa49, hits give low values 0.98 | locus YNL322C, strain KRE1 (second series), hits give low values 0.972 | locus YNR049C, strain mso1, hits give low values 0.979 | locus YOR001W, strain rrp6, hits give low values 0.961 | locus YOR070C, strain gyp1, hits give low values 0.964 | locus YOR080W, strain dia2, hits give low values 0.97 | locus YOR083W, strain WHI5, hits give low values 0.973 | locus YOR106W, strain vam3, hits give low values 0.959 | locus YOR231W, strain MKK1, hits give low values 0.978 | locus YOR265W, strain rbl2, hits give low values 0.982 | locus YOR270C, strain vph1, hits give low values 0.975 | locus YOR290C, strain snf2, hits give low values 0.986 | locus YPL051W, strain arl3, hits give low values 0.979 | locus YPL078C, strain atp4, hits give low values 0.971 | locus YPL106C, strain sse1, hits give low values 0.923 | locus YPL240C, strain hsp82, hits give low values 0.963 | locus YPL256C, strain CLN2, hits give low values 0.956
